phage Ecoli inh: growth loss of phage-infected E. coli, primary screen, RecBCD inhibitor project, absorbance, with phage, HTS; inhibition, % at 11.9 µM; 360,000 compounds, 0.26% hits; AID 651602, 2012; in the data active means inhibition above about 11%
Tat export inh: E. coli Tat export inhibitors, primary screen, MC4100, TorA-mCherry reporter, fluorescence, single point; inhibition, % at 10 µM; 340,000 compounds, 0.036% hits;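 active means mean replicate inhibition at least 50% and at least half of replicates individually reaching 50%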;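 further: exported cargo escapes ClpAP degradation while cytoplasmic cargo is degraded and loses fluorescence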
E coli growth-1: E. coli growth inhibition, primary screen, OD600; OD600 absorbance (test concentration not listed); Escherichia coli growth, 23 h; hits give low values; 330,000 compounds, 0.21% hits; AID 1053175, 2014;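 active means OD600 absorbance below the run mean of sample wells minus 3.6 SD, in any replicate, cut at about 0.56 in these data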
AddAB inh: growth inhibition of E. coli expressing H. pylori AddAB, primary screen, AddAB inhibitor project, absorbance; AID 435030, 2010; inhibition, % at 11.9 µM; 330,000 compounds, 0.29% hits; in the data active means inhibition above about 12%
E coli growth-2: E. coli V3065 growth inhibition, primary screen, counter-screen for AddAB inhibitor project, absorbance, OD600; 330,000 compounds, 0.27% hits; 18 h; inhibition, % at 11.9 µM;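 active means inhibition above the campaign's mean inhibition across all tested compounds plus 3 SD, cut at about 9.9% in these data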;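 further: uninfected addAB+ strain grown without phage in ampicillin broth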
AddAB conf: growth loss of phage-infected E. coli expressing H. pylori AddAB, confirmation, AddAB inhibitor project, absorbance, E. coli V3065, T4 phage, triplicate; shares compounds with AddAB inh; OD; T4 phage with gene 2 nonsense mutations; inhibition, % at 11.9 µM; 880 compounds, 64% hits; AID 488942, 2010;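 active means mean inhibition above a set limit taken from the earlier primary screen, cut at about 13% in these data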;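 further: higher means less bacterial growth since AddAB block lets phage replicate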
RecBCD counter: growth loss of RecBCD+ E. coli with mutant T4 phage, counter-screen for AddAB inhibitor project, absorbance, V66 E. coli; AID 488955, 2010; shares compounds with AddAB inh; inhibition, % at 11.9 µM; 880 compounds, 73% hits; OD growth;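 active means mean inhibition above the mean of solvent-only control wells plus 3 SD, cut at about 4% in these data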;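 further: optical density read after an 18 h incubation at 37 °C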
bact viab count: bacterial viability inhibition counter-screen, confirmation, counter-screen for AddAB inhibitor project, absorbance | absorbance (AddAB counterscreen) | 880 compounds, 35% hits | shares compounds with AddAB inh | AID 488956, 2010 | inhibition, % at 11.9 µM; in the data active means inhibition above about 25%
RecBCD conf: growth loss of phage-infected RecBCD+ E. coli, confirmation, RecBCD inhibitor project, absorbance, E. coli V66, T4 gene 2 phage; inhibition, % at 11.9 µM; shares compounds with phage Ecoli inh; E. coli V66 + T4 2- phage, growth OD; 890 compounds, 45% hits;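 active means mean inhibition over triplicates exceeding the hit threshold derived in the original primary screen, cut at about 11% in these data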
Ecoli viability: E. coli viability inhibition, counter-screen for RecBCD inhibitor project, absorbance, high throughput | shares compounds with phage Ecoli inh | absorbance (OD) growth | inhibition, % at 11.9 µM | 890 compounds, 29% hits | AID 651983, 2013; in the data active means inhibition above about 20%;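 further: E. coli strain V66 grown with compound alone and no phage infection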
AddAB phage OD: growth loss of phage-infected AddAB-carrying E. coli, confirmation, counter-screen for RecBCD inhibitor project, absorbance, E. coli V3065, T4 phage | shares compounds with phage Ecoli inh | E. coli expressing H. pylori AddAB + T4 phage, OD growth; gene 2 mutant T4, recBCD-deleted host | inhibition, % at 11.9 µM | 890 compounds, 45% hits | AID 651984, 2013;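 active means mean inhibition above the solvent-only control wells' mean plus 3 SD, cut at about 22% in these data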;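 further: higher means less bacterial growth from phage killing when AddAB is blocked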
A number is an active result; ! = repeats disagree. Hits are enriched below; roughly 0.5% of the tested compounds scored in any of these assays.

Screening c1ccc2c(c1)[nH]c1cnccc12 returned phage Ecoli inh inactive, Tat export inh inactive, E coli growth-1 inactive, AddAB inh inactive and E coli growth-2 inactive.
For COC(=O)C1=C(c2cccc(C#N)c2)CC2CCC1N2C(=O)NC(C)C (configuration not stated) the results were E coli growth-1 inactive.
`CN1C(=O)NC(=O)/C(=C\c2ccc([N+](=O)[O-])o2)C1=O` gave Tat export inh inactive, AddAB inh inactive and E coli growth-2 inactive.
For O=c1[nH]sc2cc(F)ccc12 the results were phage Ecoli inh inactive, Tat export inh inactive and E coli growth-1 0.49.
`CCCCCCCCCCCCCCCC[N+](C)(C)C` gave phage Ecoli inh inactive, Tat export inh inactive, E coli growth-1 0.069, AddAB inh inactive and E coli growth-2 inactive.
Screening Cn1ncnc2c(=O)n(C)c(=O)nc1-2 returned Tat export inh 128, E coli growth-1 0.048, AddAB inh 47, E coli growth-2 45, AddAB conf 73, RecBCD counter 76 and bact viab count 79.
`CC(C)CC(N(C)C)C1(c2ccc(Cl)cc2)CCC1` (configuration not stated) gave phage Ecoli inh inactive, Tat export inh inactive, E coli growth-1 0.52!, AddAB inh 37!, E coli growth-2 27!, AddAB conf 100, RecBCD counter inactive and bact viab count 67.
For O=P(NC(c1ccccc1)C1CC1CO)(c1ccccc1)c1ccccc1 (configuration not stated) the results were E coli growth-1 inactive.
`CN1C(=O)NC(=O)/C(=C/c2ccc([N+](=O)[O-])o2)C1=O` gave phage Ecoli inh inactive, E coli growth-1 0.3, AddAB inh inactive and E coli growth-2 inactive.
`COc1cc2c3c(c1OC)Oc1ccc(cc1)C[C@H]1c4c(cc(OC)c(OC)c4Oc4ccc(cc4)C[C@@H]3N(C)CC2)CCN1C` gave phage Ecoli inh inactive, Tat export inh 54, AddAB inh inactive and E coli growth-2 inactive.
Screening COC1C(OC(=O)c2ccc(C)[nH]2)C(O)C(Oc2ccc3c(O)c(NC(=O)c4ccc(O)c(CC=C(C)C)c4)c(=O)oc3c2Cl)OC1(C)C (configuration not stated) returned phage Ecoli inh inactive, Tat export inh inactive, E coli growth-1 0.052, AddAB inh inactive and E coli growth-2 inactive.
Screening COc1cc2c3c(c1OC)Oc1ccc(cc1)CC1c4c(cc(OC)c(OC)c4Oc4ccc(cc4)CC3N(C)CC2)CCN1C (configuration not stated) returned E coli growth-1 inactive.
For COC(=O)C1=C(c2cccc(OCc3ccccc3)c2)CC2CCC1N2C(=O)NCc1ccc([N+](=O)[O-])cc1 (configuration not stated) the results were E coli growth-1 inactive.
For CN(C)C1C(=O)C(C(N)=O)=C(O)C2(O)C(=O)C3=C(O)c4c(O)cccc4C(C)(O)C3CC12 (configuration not stated) the results were Tat export inh 147, AddAB inh 85, E coli growth-2 94, AddAB conf 94, RecBCD counter 93 and bact viab count 92.
For COC(=O)C1=C(c2ccccc2)CC2CCC1N2C(=O)NCCO (configuration not stated) the results were E coli growth-1 inactive.
O=C(Cc1cccs1)N1CCC2(CC1)OCCO2 was read as phage Ecoli inh inactive, Tat export inh inactive, E coli growth-1 inactive, AddAB inh inactive and E coli growth-2 11.
COC1=C(C)C(=O)O[C@]12C(=O)C(C)=C1CCCCN3C(C4CC(C)C(=O)O4)CC[C@]132 (some centres not stated) was read as E coli growth-1 inactive.
Screening CN(C)C1(c2nnnn2-c2ccc(Cl)cc2)CCCCC1 returned phage Ecoli inh inactive, Tat export inh inactive, AddAB inh inactive and E coli growth-2 inactive.
Screening Oc1cc(Cl)c(Cl)c(Cl)c1 returned phage Ecoli inh inactive, Tat export inh inactive and E coli growth-1 0.068.
For N#CC1c2ccccc2-n2nncc2CN1Cc1cc(Cl)cc(Cl)c1 (configuration not stated) the results were phage Ecoli inh inactive and Tat export inh 56.
For COC(=O)C1=C(c2ccc(OCc3ccccc3)cc2)CC2CCC1N2C(=O)NCc1ccc(N(C)C)cc1 (configuration not stated) the results were E coli growth-1 inactive.
`CCCCCCNC(=O)NC(Cc1ccc(O)cc1)C(=O)NCCCC1CN2C(=NCC2C)N1CC1CCC1` (configuration not stated) gave E coli growth-1 inactive.
For O=c1c2ccccc2nc(/C=C/c2ccc([N+](=O)[O-])o2)n1-c1ccc(O)cc1 the results were phage Ecoli inh 12, Tat export inh inactive, E coli growth-1 inactive, RecBCD conf inactive, Ecoli viability inactive and AddAB phage OD 40.
Cc1c2ccncc2c(C)c2c1[nH]c1ccccc12 was read as Tat export inh inactive, E coli growth-1 0.42, AddAB inh 13, E coli growth-2 14, AddAB conf inactive, RecBCD counter inactive and bact viab count inactive.
For CN(C)C(=S)SSC(=S)N(C)C the results were phage Ecoli inh inactive, Tat export inh inactive, E coli growth-1 0.49, AddAB inh inactive and E coli growth-2 inactive.
`COC(=O)C1=C(c2ccccc2OCc2ccccc2)CC2CCC1N2C(=O)NCCN1CCOCC1` (configuration not stated) gave E coli growth-1 inactive.
`Cc1ccccc1-n1c(O)c(C=Nc2nccs2)c(=O)[nH]c1=O` gave E coli growth-1 inactive.
`Cc1cccc(-n2c(/C=C/c3ccc([N+](=O)[O-])o3)nc3ccccc3c2=O)c1` gave phage Ecoli inh inactive, Tat export inh inactive, E coli growth-1 inactive, AddAB inh inactive and E coli growth-2 inactive.

Compound activity: PubChem, several laboratories
